Measured values: the supplement of paper PMC9492666

Assays:
HCC1937 = experiment: relative cell viability, compound + RSL3, vs DMSO (fraction of DMSO control); higher = less growth inhibition; conditions: 72 h
MDA-MB-231 = experiment: as above; conditions: 72 h
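Further: breast cancer cell viability read out with the CCK-8 kit after co-treatment of each compound with the ferroptosis inducer RSL3.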

| Compound | relative cell viability (HCC1937) | relative cell viability (MDA-MB-231) |
| --- | --- | --- |
| CCOP(=O)(OCC)C(=Cc1cc(C(C)(C)C)c(O)c(C(C)(C)C)c1)P(=O)(OCC)OCC + COC(=O)c1ccc([C@H]2c3[nH]c4ccccc4c3C[C@H](C(=O)OC)N2C(=O)CCl)cc1 [RSL3] | 0.274 | 0.448 |
| CC(C)=CCC[C@](C)(O)[C@H]1CC[C@]2(C)[C@@H]1[C@H](O)C[C@@H]1[C@@]3(C)CC[C@H](O)C(C)(C)[C@@H]3[C@@H](O)C[C@]12C [(20S)-Protopanaxatriol] + COC(=O)c1ccc([C@H]2c3[nH]c4ccccc4c3C[C@H](C(=O)OC)N2C(=O)CCl)cc1 [RSL3] | 0.762 | 0.672 |
| COc1cccc(-n2c(=O)[nH]c3cc(Cl)n(-c4ccc(-c5cccc(OC)c5O)cc4)c3c2=O)c1 + COC(=O)c1ccc([C@H]2c3[nH]c4ccccc4c3C[C@H](C(=O)OC)N2C(=O)CCl)cc1 [RSL3] | 0.395 | 0.572 |
| NC(N)=NN=Cc1cccc(Cl)c1Cl [Raphin1] + COC(=O)c1ccc([C@H]2c3[nH]c4ccccc4c3C[C@H](C(=O)OC)N2C(=O)CCl)cc1 [RSL3] | 0.289 | 0.626 |
| Cc1c(C(=O)Nc2ccc(CO)cc2)nnn1Cc1ccc(Cl)c(Cl)c1 + COC(=O)c1ccc([C@H]2c3[nH]c4ccccc4c3C[C@H](C(=O)OC)N2C(=O)CCl)cc1 [RSL3] | 0.406 | 0.573 |
| O=C(O)c1cc(F)c2nc(N3[C@@H]4CC[C@H]3C[C@@H](OCc3c(-c5ccccc5OC(F)(F)F)noc3C3CC3)C4)sc2c1 [Tropifexor] + COC(=O)c1ccc([C@H]2c3[nH]c4ccccc4c3C[C@H](C(=O)OC)N2C(=O)CCl)cc1 [RSL3] | 0.603 | 0.63 |
| COc1ccc(-c2cc(=O)c3c(O)c(OC)c(O)cc3o2)cc1OC [Eupatilin] + COC(=O)c1ccc([C@H]2c3[nH]c4ccccc4c3C[C@H](C(=O)OC)N2C(=O)CCl)cc1 [RSL3] | 0.354 | 0.496 |
| Nc1cccc(S(=O)(=O)N2CCCN(S(=O)(=O)c3ccc4c(c3)OCCO4)CC2)c1 + COC(=O)c1ccc([C@H]2c3[nH]c4ccccc4c3C[C@H](C(=O)OC)N2C(=O)CCl)cc1 [RSL3] | 0.382 | 0.632 |
| O=C(NNc1ccccc1)c1ccncc1 [PluriSln 1] + COC(=O)c1ccc([C@H]2c3[nH]c4ccccc4c3C[C@H](C(=O)OC)N2C(=O)CCl)cc1 [RSL3] | 0.418 | 0.656 |
| Cc1cccc(Nc2cc(Cl)nc(SCC(=O)O)n2)c1C [Pirinixic Acid] + COC(=O)c1ccc([C@H]2c3[nH]c4ccccc4c3C[C@H](C(=O)OC)N2C(=O)CCl)cc1 [RSL3] | 0.603 | 0.495 |
| CC(=O)O[C@H](CC=C(C)C)C1=CC(=O)c2c(O)ccc(O)c2C1=O [Acetyl shikonin] + COC(=O)c1ccc([C@H]2c3[nH]c4ccccc4c3C[C@H](C(=O)OC)N2C(=O)CCl)cc1 [RSL3] | 0.665 | 0.681 |
| CCC(=O)Nc1cccc(Oc2nc(Nc3ccc(N4CCN(C)CC4)cc3OC)ncc2Cl)c1 + COC(=O)c1ccc([C@H]2c3[nH]c4ccccc4c3C[C@H](C(=O)OC)N2C(=O)CCl)cc1 [RSL3] | 0.121 | 0.3 |
| CN(C)c1cccc(-c2c3c(=O)n(-c4ccccc4Cl)[nH]c3cc(=O)n2C)c1 + COC(=O)c1ccc([C@H]2c3[nH]c4ccccc4c3C[C@H](C(=O)OC)N2C(=O)CCl)cc1 [RSL3] | 0.433 | 0.579 |
| CC(C)(Oc1ccc(C2CC2(Cl)Cl)cc1)C(=O)O (stereo not given) [Ciprofibrate] + COC(=O)c1ccc([C@H]2c3[nH]c4ccccc4c3C[C@H](C(=O)OC)N2C(=O)CCl)cc1 [RSL3] | 0.787 | 0.706 |
| COC(=O)c1sccc1S(=O)(=O)Nc1ccc(Nc2ccccc2)cc1OC + COC(=O)c1ccc([C@H]2c3[nH]c4ccccc4c3C[C@H](C(=O)OC)N2C(=O)CCl)cc1 [RSL3] | 0.347 | 0.542 |
